# Compound activity (PubChem)
# AGP1 TOR yeast – modulators of AGP1-GFP expression in yeast TOR pathway, primary screen, cell-based, multiplex flow cytometry, S. cerevisiae, MLPCN library | AID 2066, 2009 | GFP response vs DMSO, % at 10 µM | hit rate 0.02% among 320,000 | 3 h; GFP as percent of DMSO wells;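 active means GFP response relative to DMSO above a set limit, near screen average plus 3 SD, cut at about 150% in these data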;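 further: median GFP channel fluorescence of the gated AGP1 strain per well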
# Myeloid diff MLP – induction of myeloid progenitor differentiation, primary screen, cell-based, flow cytometry, MLPCN library; ER-HoxA9 myeloid progenitors, lysozyme-GFP differentiation; calls only at 10 µM; hit rate 1% among 360,000;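 active means normalized GFP-positive differentiation at or above the plate's own cutoff, the solvent-only control mean plus 3 SD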;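 further: cells exposed to compound for four days before flow analysis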
# MEP2-GFP yeast – modulators of MEP2-GFP levels in yeast, primary screen, S. cerevisiae, multiplex flow cytometry, MLPCN library; S. cerevisiae MEP2-GFP strain, 3 h; 100% = DMSO control level; GFP response vs DMSO, % at 10 µM; hit rate 0.51% among 330,000;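 active means GFP response versus DMSO above a set limit, roughly screen mean plus 3 SD, cut at about 180% in these data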;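 further: median GFP fluorescence of the barcode-gated MEP2-GFP cells per well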
# RPL19A-GFP yeast – RPL19A-GFP expression modulators in yeast, primary screen, cell-based, S. cerevisiae, multiplex flow cytometry, MLPCN | S. cerevisiae RPL19A-GFP strain, 3 h; active compounds read low | percent response vs DMSO, % at 10 µM | hit rate 0.3% among 330,000;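 active means percent response vs DMSO below 50%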;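 further: median channel GFP fluorescence of the barcoded RPL19A-GFP strain; ratio of sample median GFP to plate DMSO average so 100% = DMSO; lower means less RPL19A-GFP as with rapamycin TOR inhibition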
# LAP4-GFP MLPCN – modulators of LAP4-GFP expression in yeast, primary screen, S. cerevisiae, multiplex flow cytometry, MLPCN library; 3 h; median GFP as percent of DMSO wells; GFP response vs DMSO, % at 10 µM; hit rate 0.34% among 320,000; AID 2023, 2009;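 active means GFP response vs DMSO above a set limit, about the screen mean plus 3 SD, cut at about 150% in these data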
# CIT2-GFP yeast – modulators of CIT2-GFP expression in yeast, primary screen, S. cerevisiae, GFP fusion, multiplex flow cytometry, MLPCN library; GFP response vs DMSO, % at 10 µM; hit rate 0.065% among 320,000; S. cerevisiae CIT2-GFP strain, 3 h; 100 means same as DMSO wells; AID 2029, 2009;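 active means GFP response relative to DMSO above a set limit, near the screen mean plus 3 SD, cut at about 150% in these data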;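 further: ratio of well median GFP fluorescence to mean of DMSO wells on the plate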
# LAP4 cherry2 – LAP4-GFP expression modulators in yeast, confirmation, cell-based, second cherry pick, flow cytometry; AID 2621, 2010; S. cerevisiae LAP4-GFP strain, 3 h; shares compounds with LAP4-GFP MLPCN; hit rate 20% among 590; GFP response vs DMSO, % at 10 µM;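 active means GFP signal as percent of the solvent control above about 150%, meaning raised reporter expression, limit read from the data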;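 further: ratio of well median GFP fluorescence to plate DMSO mean so 100% = DMSO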
# MEP2-GFP pick2 – modulators of MEP2-GFP levels in yeast, confirmation, S. cerevisiae, flow cytometry GFP, second cherry picks | shares compounds with LAP4-GFP MLPCN | S. cerevisiae MEP2-GFP strain, 3 h | GFP response vs DMSO, % at 10 µM | hit rate 10% among 590;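 active means GFP signal above 150% of the solvent control wells, that is a rise of more than half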;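 further: median channel GFP fluorescence of all gated yeast cells per well; ratio of median GFP to plate DMSO average so 100% = DMSO level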
# RPL19A-GFP pick2 – RPL19A-GFP modulators in TOR pathway yeast, confirmation, cell-based, S. cerevisiae, flow cytometry, second cherry pick; shares compounds with LAP4-GFP MLPCN; S. cerevisiae RPL19A-GFP strain, 3 h; active compounds read low; 100% means same as DMSO wells; GFP response vs DMSO, % at 10 µM; hit rate 3% among 590;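 active means under 65% GFP response relative to DMSO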;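 further: median GFP channel fluorescence per well over the all cells gate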
# CIT2-GFP pick2 – modulators of CIT2-GFP expression in yeast, confirmation, flow cytometry, second cherry pick, single plex. hit rate 8% among 590. GFP response vs DMSO, % at 10 µM. AID 2624, 2010. S. cerevisiae CIT2-GFP strain, 3 h; DMSO control wells read 100%. shares compounds with LAP4-GFP MLPCN;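 active means GFP response vs DMSO above about 150%, limit read from the data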;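 further: median green fluorescence per well over all gated yeast cells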
# AGP1 GFP CP2 – AGP1-GFP expression modulators, hit retest, confirmation, cell-based, flow cytometry, S. cerevisiae, cherry pick set 2 | shares compounds with LAP4-GFP MLPCN | S. cerevisiae AGP1-GFP strain, 3 h | percent response vs DMSO, % at 10 µM | 590 tested, under 10 active;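 active means over 150 percent of DMSO response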;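 further: median GFP channel fluorescence over all cells without mother daughter split; sample median GFP divided by mean DMSO control so 100% equals DMSO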
# s288c autofluor – compound autofluorescence in yeast s288c, dose response, artefact control for yeast TOR pathway GFP screen, s288c strain; fluorescence change (kMESF span) at 33 µM; shares compounds with LAP4-GFP MLPCN; S. cerevisiae s288c, 520 nm autofluorescence, flow cytometry, 3 h; active compounds read high; zero means same as solvent-only cells; 610 tested, under 10 active; AID 2757, 2010;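 active means fluorescence span over the dose series, or activity score, above about 33, limit read from the data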
# Active calls of the source: *; i = inactive; ? = inconclusive; nt = no result shown; + = active, no number. Rows were chosen to be rich in hits. Some 1.8% of all compounds tested hit in one or more screens of this group.
SMILES,AGP1 TOR yeast,Myeloid diff MLP,MEP2-GFP yeast,RPL19A-GFP yeast,LAP4-GFP MLPCN,CIT2-GFP yeast,LAP4 cherry2,MEP2-GFP pick2,RPL19A-GFP pick2,CIT2-GFP pick2,AGP1 GFP CP2,s288c autofluor
CCCNc1nc(C)cc(-c2cc(C(=O)NCc3ccccc3)on2)n1,82,i,93,97,153*,92,101,98,98,97,97,nt
Cc1sc2ncnc(N3CCN(S(=O)(=O)c4ccc(C(C)(C)C)cc4)CC3)c2c1C,95,i,98,94,91,88,nt,nt,nt,nt,nt,nt
c1ccc(CSc2nncn2-c2ccccn2)cc1,106,i,109,99,102,99,nt,nt,nt,nt,nt,nt
N/C(Cc1ccc(Cl)cc1Cl)=N\OC(=O)c1ccccc1,41,i,121,87,170*,119,nt,nt,nt,nt,nt,7.7
Cc1cc(-c2cc(C(=O)NCc3ccccc3)on2)nc(NCC2CC2)n1,100,i,113,100,109,96,102,97,98,100,98,nt
Cc1cccc(NC(=O)C2CCCN2C(=O)OCC(C)C)c1C (stereo unspecified),107,i,104,101,100,106,nt,nt,nt,nt,nt,nt
COC(=O)C1=C(C)Nc2nnnn2C1c1cccs1 (stereo unspecified),84,i,96,82,84,88,nt,nt,nt,nt,nt,nt
Cc1nc2ccc(NC(=O)c3oc4ccc(F)cc4c3C)cc2s1,266*,i,+,261,884*,+,96,105,100,90,94,0
CCc1cccc(NC(=O)c2cccc3c2C(=O)N(C2CCCCC2)C3)c1,108,i,97,100,101,105,nt,nt,nt,nt,nt,nt
CC(C)OCCCNC(=O)c1ccc(CN2CCc3ccccc3C2)cc1,99,i,105,100,88,99,nt,nt,nt,nt,nt,nt
O=C1/C(=C/c2ccncc2)Cc2ccccc21,98,i,95,95,99,89,nt,nt,nt,nt,nt,nt
Cc1cc(C)c(S(=O)(=O)NC2CC2)c(C)c1,102,i,106,105,97,106,nt,nt,nt,nt,nt,nt
CN(C)c1ccc(N=Cc2nc(-c3ccccc3)oc2OC(=O)c2ccccc2)cc1,98,i,105,102,98,108,nt,nt,nt,nt,nt,0.61
O=C(CN1C(=O)NC2(CCCC2)C1=O)NCc1ccco1,97,i,94,100,95,98,nt,nt,nt,nt,nt,nt
CC(=O)/C(N=Nc1ccc(C(=O)O)cc1[N+](=O)[O-])=C(\C)O,107,i,95,98,104,106,nt,nt,nt,nt,nt,nt
O=C(COC(=O)c1cc(S(=O)(=O)N2CCOCC2)ccc1Cl)NC1CCCCC1,nt,i,nt,nt,nt,nt,nt,nt,nt,nt,nt,nt
O=C(OC1CSc2nc3ccccc3n2C1)c1ccco1 (stereo unspecified),25,i,283*,18*,94,90,101,105,101,104,104,nt
O=C(C[C@H]1C/C=C\CCC(=O)O[C@@H](c2ccccc2)CNC1=O)NCCO,109,i,104,100,103,102,nt,nt,nt,nt,nt,nt
COc1ccccc1[C@H]1C(c2ccccc2)=NN(c2ccccc2)[C@@H]1CO,nt,i,nt,nt,nt,nt,nt,nt,nt,nt,nt,nt
Cc1cc(C)n2nc(CC(=O)NNC(=O)COc3cccc(C)c3C)nc2n1,99,i,97,97,110,97,nt,nt,nt,nt,nt,nt
Cc1ccc(NC(=O)c2cc(-c3ccc4c(c3)OCO4)on2)cc1C,104,i,106,104,101,106,nt,nt,nt,nt,nt,nt
CCOC(=O)C1=C(CSc2nc(CC)c(C)cc2C#N)OC(N)=C(C#N)C1c1ccccc1 (stereo unspecified),92,i,95,97,103,82,nt,nt,nt,nt,nt,nt
Cc1ccc(NC(=O)ON=C2CCCC2)cc1,55,i,103,95,120,219*,nt,nt,nt,nt,nt,1.6
Cc1ccccc1C(=O)NCC(=O)OCC(=O)NNC(=O)c1ccccc1F,nt,i,nt,nt,nt,nt,nt,nt,nt,nt,nt,nt
CCOc1ccc(CC(=O)NNC(=S)NC)cc1,94,i,95,97,98,95,nt,nt,nt,nt,nt,nt
N#Cc1cccnc1N1CCN(C(c2ccnc3ccccc23)c2nnnn2-c2ccc3c(c2)OCCO3)CC1 (stereo unspecified),nt,i,nt,nt,nt,nt,nt,nt,nt,nt,nt,nt
Oc1ccc(COCc2ccccc2)c2cccnc12,102,?,96,97,160*,99,nt,nt,nt,nt,nt,0.4
Nc1nc(-c2ccccc2)c(-c2ccccc2)n1N,83,i,90,86,nt,82,nt,nt,nt,nt,nt,nt
CCC1CCC(N2CCN(c3ccccc3F)CC2)CC1 (stereo unspecified),104,i,111,104,101,102,nt,nt,nt,nt,nt,nt
O=C(CN1C(=O)CSc2ccc(S(=O)(=O)N3CCOCC3)cc21)NCCCN1CCCCC1,103,i,99,104,96,102,nt,nt,nt,nt,nt,nt
